Assay outcomes as filed in PubChem BioAssay.
Sampled rows, rich in hits. Any-hit rate of the full collection: about 2.8%.
PP1 counter – counter-screen for PP5 inhibitors: inhibitors of human PP1-alpha; purified PP1alpha, OMFP fluorescence; inhibition, % at 6.7 µM; actives 0.9% (n = 320,000);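 active = inhibition above the mean inhibition of all tested compounds plus 3 SD, computed separately for each screening campaign, cut at about 15% in these data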
IDE inh – inhibits human insulin-degrading enzyme in HEK cells | P14735 | FAbetaB cleavage, fluorescence polarization | inhibition, % at 5.59 µM | actives 0.41% (n = 320,000);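 active = percent inhibition above the average of all tested compounds plus 3 SD, set per screening campaign, cut at about 16% in these data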;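 also: IDE supplied by intact live HEK cells; FP after avidin binding of uncleaved biotin substrate so inhibition keeps polarization high; 0% = DMSO wells and 100% = 60 µM reference IDE inhibitor Ii1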
IDE cell activ – boosts human insulin-degrading enzyme activity in HEK cells; FAbeta-B cleavage, fluorescence polarization; 0% vehicle, 100% cell-free pure enzyme wells; activation, % at 5.96 µM; actives 0.073% (n = 340,000); P14735;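 active = activation above the mean of all tested compounds plus 3 SD, set per screening campaign, cut at about 17% in these data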
PP5 inh – inhibitors of human protein phosphatase 5 (PP5). P53041. purified PP5c, OMFP substrate fluorescence. inhibition, % at 6.7 µM. actives 0.18% (n = 320,000);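 active = inhibition above the campaign's mean inhibition across all tested compounds plus 3 SD, cut at about 9.5% in these data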;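 also: 0% = DMSO only and 100% = 100 µM cantharidin control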
Target sequence (P53041 whole entry, looked up): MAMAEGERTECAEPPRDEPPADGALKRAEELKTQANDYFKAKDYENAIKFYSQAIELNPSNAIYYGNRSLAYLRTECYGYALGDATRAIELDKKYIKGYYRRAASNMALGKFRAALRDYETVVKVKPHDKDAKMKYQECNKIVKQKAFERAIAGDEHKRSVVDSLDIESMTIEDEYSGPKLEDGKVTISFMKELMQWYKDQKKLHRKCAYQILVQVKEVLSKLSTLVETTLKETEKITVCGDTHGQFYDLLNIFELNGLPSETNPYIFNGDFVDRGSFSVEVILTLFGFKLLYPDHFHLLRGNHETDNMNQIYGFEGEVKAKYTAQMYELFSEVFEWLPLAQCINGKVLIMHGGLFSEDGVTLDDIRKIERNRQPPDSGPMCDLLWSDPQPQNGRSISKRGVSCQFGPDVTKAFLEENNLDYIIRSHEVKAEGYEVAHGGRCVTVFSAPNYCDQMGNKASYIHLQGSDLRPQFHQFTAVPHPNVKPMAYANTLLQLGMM
Granule exo inh – lytic granule exocytosis inhibition. TALL-104 LAMP-1 surface exposure, flow cytometry; cells stimulated with thapsigargin and PMA. inhibition, % at 10 µM. actives 0.66% (n = 360,000). AID 651702;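 active = inhibition above about 55%, limit read from the data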
SKKanGAS inh – blocks kanamycin growth of S. pyogenes SKKanGAS strain; actives 1.3% (n = 300,000); BacTiter-Glo, 6 h; AID 1662; inhibition, % at 7.5 µM;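 active = mean replicate score, as percent of positive control median, at least 50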;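 also: strain carries kanamycin resistance gene driven by streptokinase promoter and grows in 40 µg/ml kanamycin; loss of luminescence reflects streptokinase promoter inhibition or plain growth inhibition; 0% = median of DMSO wells and 100% = positive control at its reference dose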
Active calls of the source: *; . = no result given.

SMILES | PP1 counter | IDE inh | IDE cell activ | PP5 inh | Granule exo inh | SKKanGAS inh
CC(C)(C)c1ccc(NC(=O)COC(=O)c2ccc(NS(=O)(=O)c3ccc(F)c(F)c3)cc2)cc1 | 2.6 | -3.3 | 4.1 | 3.8 | 9.5 | 54.0*
Cc1c(Cl)c(C(F)F)nn1CC(=O)NC1C(=O)N2C(C(=O)O)=C(CSc3nnnn3C)CSC12 (centres undefined) | . | . | -2.4 | . | 1.4 | 119.0*
O=C(O)c1ccccc1N/N=C\c1ccnc2ccccc12 | -0.2 | 1.0 | -5.0 | 2.6 | 6.6 | 14.7
S=C(NNc1nc(Nc2ccccc2)nc(N2CCCCC2)n1)NC1CCCCC1 | 8.3 | -6.1 | 7.6 | 0.8 | 5.5 | 60.2*
Cc1nc(N2CCN(C(=O)c3ccco3)CC2)[nH]c(=O)c1C | -0.4 | -2.2 | 4.8 | 2.6 | -3.7 | -6.9
CC(C)n1cnc2c(NCc3ccccc3)nc(NCc3ccccc3)nc21 | 4.6 | -1.1 | 3.7 | 5.1 | 12.9 | 89.9*
Cc1ccc(-n2[nH]c(C)c(C=Nc3ccc4[nH]c(=O)[nH]c4c3)c2=O)cc1 | 0.5 | -2.2 | 1.2 | 0.5 | 0.5 | 20.5
CCN1CCN(C2=CC3=CC(=C(C#N)C#N)CCC3CC2)CC1 (centres undefined) | . | . | 34.6* | . | 7.7 | .
COc1cccc(-n2nnc3c(=O)n(Cc4ccc(C)cc4)cnc32)c1 | 0.9 | 4.6 | 4.0 | 1.2 | -5.5 | 12.3
Cc1ccc(C(=O)NCC(=O)NC23CC4CC(CC(C4)C2)C3)cc1 | -1.1 | 5.9 | 4.9 | 0.1 | -1.4 | -2.4
